Experimental data as given in PubChem BioAssay (Tox21).
Unmarked numbers belong to inactive results. Results filed as inconclusive are left out. Where a call stands in place of a potency, no number is given. Activity calls are given as the source filed them. Calls follow the shape of the dose curve; as a rule, active = well fitted curve in the direction sought with a large enough effect in the repeat runs; inconclusive = weak or mixed curves; inactive = no such curve, though single readings can be large; an effect the other way counts as inactive or inconclusive.

Tests used:
[1] = qHTS RealTime-Glo MT Cell Viability Assay in HEK293 cells - 32 hour (AID 1224868); also: top concentration of the series differs between compounds; nearly all actives have a fitted effect of over 50% in size
Outline: (§1)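 Reads taken at 0, 8, 16, 24, 32 and 40 h from the same wells. HEK293 cells (600/well) carried RealTime-Glo reagents from seeding, with compound added after a 5 h settle at 37 C.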

[2] = A CellTox Green Cytotoxicity Assay to monitor cytotoxicity in HEK293 cells - 0 hour (AID 1224869); also: nearly all actives have a fitted effect of over 50% in size
Outline: (§2)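 Seeding of HEK293 cells together with cytotoxicity dye preceded a 5 h incubation at 37 C/5% CO2. Test compounds in DMSO were then added and fluorescence monitored across 40 h.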

[3] = qHTS RealTime-Glo MT Cell Viability Assay in HepG2 cells - 40 hour (AID 1224870); also: nearly all actives have a fitted effect of over 50% in size
Outline: (§3)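 Real-time viability: cells seeded at 600 per well together with NanoLuc and cell-permeant prosubstrate, compounds added after 5 h incubation. Luminescence tracked at 0, 8, 16, 24, 32 and 40 h of exposure.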

[4] = A CellTox Green Cytotoxicity Assay to monitor cytotoxicity in HEK293 cells - 40 hour (AID 1224871); also: nearly all actives have a fitted effect of over 45% in size
Outline: as §2

[5] = qHTS RealTime-Glo MT Cell Viability Assay in HEK293 cells - 16 hour (AID 1224872); also: top concentration of the series differs between compounds; nearly all actives have a fitted effect of over 50% in size
Outline: as §1

[6] = qHTS RealTime-Glo MT Cell Viability Assay in HepG2 cells - 8 hour (AID 1224873); also: nearly all actives have a fitted effect of over 55% in size
Outline: as §3

[7] = qHTS RealTime-Glo MT Cell Viability Assay in HEK293 cells - 40 hour (AID 1224874); conditions: RealTime-Glo luminescence, stronger effect = lower value; also: nearly all actives have a fitted effect of over 50% in size
Outline: (§4)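 Tox21 screen in HEK293 using RealTime-Glo MT chemistry, with cells and reagent co-dispensed. Luminescence proportional to viable cell number was captured at intervals during 40 h compound exposure at 37 C.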

[8] = A CellTox Green Cytotoxicity Assay to monitor cytotoxicity in HEK293 cells - 24 hour (AID 1224875); also: series mostly up to about 77 µM; nearly all actives have a fitted effect of over 45% in size
Outline: as §2

[9] = qHTS RealTime-Glo MT Cell Viability Assay in HepG2 cells - 32 hour (AID 1224877); also: nearly all actives have a fitted effect of over 55% in size
Outline: (§5)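 HepG2 suspension premixed with RealTime-Glo reagents is plated at 600 cells per well and left 5 h at 37 C/5% CO2. Compounds in DMSO then go in, and bioluminescence reflecting viable cell number is recorded over 40 h.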

[10] = A CellTox Green Cytotoxicity Assay to monitor cytotoxicity in HepG2 cells - 24 hour (AID 1224878); also: nearly all actives have a fitted effect of over 45% in size
Outline: (§6)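 Nonlytic assay: viable cells exclude the dye, so fluorescence scales with cell death. HepG2 at 600 cells/well, compounds added after 5 h, signal read across 40 h.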

[11] = A CellTox Green Cytotoxicity Assay to monitor cytotoxicity in HepG2 cells - 40 hour (AID 1224879); also: nearly all actives have a fitted effect of over 40% in size; also: potency is read from the fitted curve at half-maximal effect
Outline: as §6

[12] = qHTS RealTime-Glo MT Cell Viability Assay in HEK293 cells - 0 hour (AID 1224880); also: top concentration of the series differs between compounds; nearly all actives have a fitted effect of over 45% in size
Outline: as §4

[13] = A CellTox Green Cytotoxicity Assay to monitor cytotoxicity in HEK293 cells - 32 hour (AID 1224881); also: nearly all actives have a fitted effect of over 40% in size
Outline: as §2

[14] = A CellTox Green Cytotoxicity Assay to monitor cytotoxicity in HepG2 cells - 0 hour (AID 1224882); also: nearly all actives have a fitted effect of over 35% in size
Outline: as §6

[15] = A CellTox Green Cytotoxicity Assay to monitor cytotoxicity in HepG2 cells - 32 hour (AID 1224883); also: nearly all actives have a fitted effect of over 50% in size
Outline: as §6

[16] = A CellTox Green Cytotoxicity Assay to monitor cytotoxicity in HEK293 cells - 8 hour (AID 1224884); also: nearly all actives have a fitted effect of over 35% in size
Outline: as §2

[17] = qHTS RealTime-Glo MT Cell Viability Assay in HepG2 cells - 16 hour (AID 1224885); also: nearly all actives have a fitted effect of over 50% in size
Outline: as §5

[18] = qHTS RealTime-Glo MT Cell Viability Assay in HEK293 cells - 24 hour (AID 1224886)
Outline: as §1

[19] = qHTS RealTime-Glo MT Cell Viability Assay in HEK293 cells - 8 hour (AID 1224887)
Outline: as §4

[20] = A CellTox Green Cytotoxicity Assay to monitor cytotoxicity in HepG2 cells - 16 hour (AID 1224876); also: nearly all actives have a fitted effect of over 45% in size
Outline: as §6

Structure (SMILES) | outcome [1] | outcome [2] | outcome [3] | Potency [4] | outcome [5] | outcome [6] | max response [7] [%] | Potency [8] | outcome [9] | Potency [10] | Potency [11] | Potency [12] | Potency [13] | Potency [14] | Potency [15] | Potency [16] | outcome [17] | outcome [18] | outcome [19] | Potency [20]
CCO/C=C1\N=C(c2ccccc2)OC1=O | inactive | inactive | inactive | inactive | inactive | inactive | 18.4 | inactive | inactive | inactive | inactive | inactive | inactive | inactive | inactive | inactive | inactive | inactive | inactive | 
C/C(Cl)=C/CCl | inactive | inactive | inactive | inactive | inactive | inactive | 16 | inactive | inactive | inactive | inactive | inactive | inactive | inactive | inactive | inactive | inactive | inactive | inactive | inactive
CC(C)(O)CCCC1=CCC(C=O)CC1 (stereo not given) | inactive | inactive | inactive | inactive | inactive | inactive | -16 | inactive | inactive | inactive |  | inactive | inactive | inactive | inactive | inactive | inactive | inactive | inactive | inactive
Cc1ccc(N)nc1 | inactive | inactive | inactive | inactive | inactive | inactive | 0.353 | inactive | inactive | inactive |  | inactive | inactive | inactive | inactive | inactive | inactive | inactive | inactive | inactive
N=C(N)S(=O)O | inactive | inactive | inactive | inactive | inactive | inactive | 11.7 | inactive | inactive | inactive |  | inactive | inactive | inactive | inactive | inactive | inactive | inactive |  | inactive
CCCCC(CC)COC(=O)CC#N (stereo not given) | inactive | inactive | inactive | inactive | inactive | inactive | 0.0288 | inactive | inactive | inactive |  | inactive | inactive | inactive | inactive | inactive | inactive | inactive |  | inactive
CCCCCCCCOCCC#N | inactive | inactive | inactive | inactive | inactive | inactive | -1.56 | inactive | inactive |  | 15.5 µM (active) | inactive | inactive | inactive |  | inactive | inactive | inactive | inactive | inactive
CC(C)(Sc1cc(C(C)(C)C)c(O)c(C(C)(C)C)c1)Sc1cc(C(C)(C)C)c(O)c(C(C)(C)C)c1 | inactive | inactive | inactive | inactive | inactive | inactive | 3.52 | inactive | inactive | inactive | inactive | inactive | inactive | inactive | inactive | inactive | inactive | inactive | inactive | inactive
NC(=O)CC[C@@H](N)C(=O)O | inactive | inactive | inactive | inactive | inactive | inactive | 8.04 | inactive | inactive | inactive | inactive | inactive | inactive | inactive | inactive | inactive | inactive | inactive | inactive | inactive
CC(=O)/C=C/C=C1/C2CCC(C2)C1(C)C (stereo not given) | inactive | inactive | inactive | inactive | inactive | inactive | -0.661 | inactive | inactive | inactive |  | inactive | inactive | inactive | inactive | inactive | inactive | inactive | inactive | inactive
O=C(O)Cc1c(Cl)ccc(Cl)c1Cl | inactive | inactive | inactive | inactive | inactive | inactive | 2.56 | inactive | inactive | inactive | inactive | inactive | inactive | inactive | inactive | inactive | inactive | inactive |  | 
CCO[Si](CC(C)C)(OCC)OCC | inactive | inactive | inactive | inactive | inactive | inactive | -8.56 | inactive | inactive |  |  | inactive | inactive | inactive |  | inactive | inactive | inactive | inactive | 
CCCCN(CCCC)CCCCCCN(CCCC)CCCC | inactive | inactive | inactive | inactive | inactive | inactive |  | inactive | inactive | inactive | inactive | inactive | inactive | inactive | inactive | inactive | inactive | inactive | inactive | 
CCCCCCCCC1CO1 (stereo not given) | inactive | inactive | inactive | inactive | inactive | inactive |  | inactive | inactive | inactive |  | inactive | inactive | inactive | inactive | inactive | inactive | inactive | inactive | inactive
